D1 agonist: Allosteric Agonists of the Human D1 Dopamine Receptor: qHTS; activation, % at 2 µM; 1% of 360,000 active; AID 504660, 2011; D(1A) dopamine receptor (Homo sapiens), P21728; HEK293 T-REx D1 cells, calcium flux, agonist mode; further: 0% is about no effect
Target sequence (P21728 whole entry, looked up): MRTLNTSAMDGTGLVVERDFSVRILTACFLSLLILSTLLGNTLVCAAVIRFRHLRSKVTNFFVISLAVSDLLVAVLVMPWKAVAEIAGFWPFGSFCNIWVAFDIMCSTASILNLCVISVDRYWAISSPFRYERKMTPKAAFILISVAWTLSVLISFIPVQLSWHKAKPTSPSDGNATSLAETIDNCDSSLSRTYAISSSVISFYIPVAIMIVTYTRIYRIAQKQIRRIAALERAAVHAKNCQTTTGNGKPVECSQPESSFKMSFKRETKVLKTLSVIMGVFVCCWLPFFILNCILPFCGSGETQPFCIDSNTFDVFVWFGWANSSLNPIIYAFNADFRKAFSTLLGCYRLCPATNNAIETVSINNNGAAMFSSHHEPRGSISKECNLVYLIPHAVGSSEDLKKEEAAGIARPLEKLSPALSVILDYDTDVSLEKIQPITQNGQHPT
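Agonism was scored from calcium flux recorded over 180 s (1 read/s) after pintool compound addition, following a 10-cycle baseline. Cells were inducible force-coupled HEK293 TREx D1, plated overnight at 30 C and loaded with no-wash calcium dye.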
D1 antagonist: Antagonist of Human D 1 Dopamine Receptor: qHTS. activity change, negative = inhibition, % at 10 µM. D(1A) dopamine receptor (Homo sapiens), P21728. HEK293 TREx D1 cells, calcium flux, dopamine EC80; active compounds read low. 3.2% of 360,000 active; in the data active means activity change below about -30%; further: on the % scale 0 is the no-effect control and ±100 the full control effect
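After overnight tetracycline induction at 30 C, force-coupled D1 HEK293 cells took up a no-wash calcium dye at room temperature. Compounds were added and monitored 180 s, and the response to EC80 dopamine was then recorded.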
TRHR PAM: qHTS for Small Molecule Agonists and Allosteric Enhancers of Human TRH Receptor: Primary Screen for Enhancers. Thyrotropin-releasing hormone receptor (Homo sapiens), P34981. TRHR cells, fluo-8 calcium fluorescence, EC20 TRH enhancement. enhancement, % at 2 µM. 0.66% of 360,000 active. AID 493056, 2011; in the data active means enhancement above about 30%; further: 0% is about no effect
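Enhancer read-out: after compound pinning and an initial kinetic agonist-mode read, an EC20 of TRH (10 nM final) was injected and fluo-8 calcium signal (Ex 480/Em 530) followed at 1 s/cycle for 100 cycles in TRHR-expressing cells.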
TRHR ag: qHTS for Small Molecule Agonists and Allosteric Enhancers of Human TRH Receptor: Primary Screen for Agonists. Thyrotropin-releasing hormone receptor (Homo sapiens), P34981. TRHR cells, calcium flux fluo-8, FDSS agonist mode. activation, % at 2 µM. 0.18% of 360,000 active; further: 0% is about no effect
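Fluo-8-loaded TRHR cells; 10 s baseline, compound added, kinetic Ca2+ fluorescence read 1/s, agonist mode.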
D1 potentiator: Potentiators of Human D1 Dopamine Receptor: qHTS; D(1A) dopamine receptor (Homo sapiens), P21728; potentiation, % at 10 µM; 0.036% of 360,000 active; HEK293 TREx D1 cells, calcium flux, dopamine EC20 potentiation; in the data active means potentiation above about 30%; further: 0% is about no effect
An asterisk follows results filed as active; ! = a repeat was not active. Shown are actives, neighbours in structure and some others; about 4.7% of the full set was active somewhere. Unless noted, no stated cut-off is given here; in the data, active means activation above about 30%; inactive means the rest.

For Cc1cccc(C(=O)Nc2cc3nn(-c4ccc(C(C)C)cc4)nc3cc2C)c1 the results were D1 agonist -0.3, D1 antagonist 2.9, TRHR PAM 2.4, TRHR ag -0.1 and D1 potentiator 0.1.
CCN(CC)c1ccc(/C=C/C(=O)C2C(=O)C=C(C)OC2=O)cc1 (configuration not stated) was read as D1 agonist 245.8*, D1 antagonist -78.9*, TRHR PAM 39.6*, TRHR ag 221.8* and D1 potentiator -4.4.
Screening COc1ccccc1CNC(=O)C(NS(=O)(=O)c1ccc2c(c1)CCN2C(C)=O)C(C)C (configuration not stated) returned D1 agonist -1.0, D1 antagonist -27.6, TRHR PAM -3.8, TRHR ag -0.4 and D1 potentiator 1.4.
Screening Cc1ccc(-n2ncc3c(NCCc4ccccc4)ncnc32)cc1 returned D1 agonist -3.1, D1 antagonist -49.9*, TRHR PAM 7.0, TRHR ag 0.5 and D1 potentiator -1.6.
Screening CCOC(=O)C1=C(C)NC(=O)CC1c1ccccc1 (configuration not stated) returned D1 agonist -0.6, D1 antagonist -0.2, TRHR PAM 39.9*, TRHR ag -1.4 and D1 potentiator 3.2.
`Brc1ccc(-c2csc(NNC3=NCCCCC3)n2)cc1` gave D1 agonist 0.3, D1 antagonist 23.2, TRHR PAM 2.2, TRHR ag -0.6 and D1 potentiator 5.6.
O=C(CCCN1C(=O)S/C(=C\C=C\c2ccccc2)C1=O)Nc1ccc(O)cc1 was read as D1 agonist 13.7, D1 antagonist -31.0*, TRHR PAM 5.3, TRHR ag -0.7 and D1 potentiator -0.5.
`CCCCNC(=S)N(Cc1ccco1)Cc1cc2cc3c(cc2[nH]c1=O)OCCO3` gave D1 agonist -0.7, D1 antagonist -46.5*, TRHR PAM 2.1, TRHR ag 1.3 and D1 potentiator -4.7.
COc1cccc(N2CCN(C(=O)c3cnn(-c4ccccc4Cl)c3C3CCN(C(=O)OC(C)(C)C)CC3)CC2)c1 was read as D1 agonist 0.6, D1 antagonist -48.7*, TRHR PAM -5.7, TRHR ag -0.2 and D1 potentiator -4.6.
For CCOC(=O)c1ccc(NC(=O)CN(C)S(=O)(=O)c2ccc(Br)s2)cc1 the results were D1 agonist 10.2, D1 antagonist -38.2*, TRHR PAM -6.2, TRHR ag -0.3 and D1 potentiator -11.9.
O=C(CN(Cc1ccccc1)C(=O)CCC(=O)Nc1nccs1)NCc1ccc(F)cc1 was read as D1 agonist -0.5, D1 antagonist -5.2, TRHR PAM -0.2, TRHR ag 0.1 and D1 potentiator -5.8.
CN(c1ccccc1)S(=O)(=O)c1ccc(Cl)c(C(=O)Nc2ccc(-c3nc4ccccc4[nH]3)cc2)c1 was read as D1 agonist 5.2, D1 antagonist -30.4*, TRHR PAM 4.1, TRHR ag 0.4 and D1 potentiator -10.4.
Screening Cc1ccc(C)c(S(=O)(=O)c2cn(Cc3ccccc3)c3cc(N4CCCC4)c(F)cc3c2=O)c1 returned D1 agonist 1.7, D1 antagonist -34.8*, TRHR PAM -0.9, TRHR ag 1.5 and D1 potentiator -1.9.
`CCOc1ccccc1N(CC(=O)N/N=C(\C)c1cccc(Br)c1)S(C)(=O)=O` gave D1 agonist -0.5, D1 antagonist -2.8, TRHR PAM 1.1, TRHR ag -2.0 and D1 potentiator 11.4.
Screening COc1ccccc1N(CC(=O)NCCSCc1ccc(Cl)cc1)S(C)(=O)=O returned D1 agonist 5.9, D1 antagonist -58.3*!, TRHR PAM 3.4, TRHR ag -0.4 and D1 potentiator -6.6.
For C[C@H](NC(=O)c1[nH]cnc1C(=O)Nc1ccc(CNC(=O)OC(C)(C)C)cc1)C(=O)OC(C)(C)C the results were D1 agonist 1.9, D1 antagonist -3.7, TRHR PAM 4.0, TRHR ag 0.4 and D1 potentiator -2.5.
Screening CCOc1ccccc1CN1CCN(C/C=C/c2ccc(OC)cc2)CC1CCO (configuration not stated) returned D1 agonist 11.9, D1 antagonist -26.2, TRHR PAM -5.7, TRHR ag 2.5 and D1 potentiator -5.7.
CCOC(=O)C1=C(c2ccccc2)N=c2s/c(=C\c3cccc(O)c3)c(=O)n2C1c1cccs1 (configuration not stated) was read as D1 agonist 7.8, D1 antagonist -20.3, TRHR PAM 11.2, TRHR ag 0.9 and D1 potentiator -1.2.
Cc1nc(Br)c(Br)c(C)c1Br was read as D1 agonist 5.1, D1 antagonist -30.7*, TRHR PAM 1.0, TRHR ag 1.1 and D1 potentiator -8.9.
For CC(C)Cc1nnc(NC(=O)c2ccc(S(=O)(=O)N3CCCC3)cc2)s1 the results were D1 agonist 2.5, D1 antagonist -2.5, TRHR PAM -1.4, TRHR ag 0.0 and D1 potentiator -5.0.
`O=C(COC(=O)c1ccc(O)cc1)NCC1COc2ccccc2O1` (configuration not stated) gave D1 agonist 0.5, D1 antagonist 5.1, TRHR PAM 5.7, TRHR ag -0.3 and D1 potentiator 1.4.
`COc1ccccc1N1CCN(C(=O)Cn2cnc3sc(C)c(S(=O)(=O)N4CCC(C)CC4)c3c2=O)CC1` gave D1 agonist -0.3, D1 antagonist -13.7, TRHR PAM 2.9, TRHR ag -0.1 and D1 potentiator 0.0.
Screening O=C(Cc1cccc(NC(=O)C2CCN(C(=O)C3CC3)CC2)c1)Nc1cccc(C(=O)N2CCCC2)c1 returned D1 agonist 6.7, D1 antagonist -12.7, TRHR PAM 2.9, TRHR ag 0.2 and D1 potentiator -0.4.
O=C(NCc1ccccc1Cl)c1nnc(CS(=O)(=O)c2ccccc2)o1 was read as D1 agonist 8.9, D1 antagonist -3.3, TRHR PAM 30.8*, TRHR ag 0.2 and D1 potentiator -10.3.
CN(CC(=O)Nc1ccc(F)cc1)C(=O)Cn1c(=O)oc2ccccc21 was read as D1 agonist 3.1, D1 antagonist 1.5, TRHR PAM 7.3, TRHR ag 0.9 and D1 potentiator 0.1.
`c1ccc(C(c2ccccc2)N2CCN(Cc3nc(-c4cnccn4)no3)CC2)cc1` gave D1 agonist 1.5, D1 antagonist -15.7, TRHR PAM 5.0, TRHR ag -0.5 and D1 potentiator 3.5.
`COc1ccc(-c2sc(NC(C)=O)nc2-c2ccccc2)cc1` gave D1 agonist 0.4, D1 antagonist -16.8, TRHR PAM -1.3, TRHR ag -0.1 and D1 potentiator -10.6.

Screening results as filed in PubChem BioAssay.
